Records with an inconclusive call do not appear. Calls come from the whole dose curve; as a rule, active = well fitted activation curve with a large enough effect; inconclusive = small, poorly fitted or top-dose-only effect; inactive = flat fitted curve, though single readings scatter.
Experiment: qHTS for Inhibitors of Cell Surface uPA Generation: Confirmatory Assay for Cherry-picked Compounds; note: 0% is about no effect
Conditions: cell surface uPA activity generation, qHTS confirmation; series mostly up to 115 µM; inhibition: at the top concentration
Summary of the method: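 RAW 264.7 cells at 4000/well, incubated overnight, then treated with compounds. After 24 h at 37 C, viability was read by ATPlite luminescence. An increase in signal indicates blocked uPA-dependent LF entry.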

inhibition, inactive:
C=CC1=C(C(=O)O)N2C(=O)[C@@H](NC(=O)/C(=N\O)c3csc(N)n3)[C@H]2SC1 (stereo in doubt) 1.1%
Cn1c(=O)n(CC(=O)O)c(=O)c2c1nc1n2CCCN1CCc1ccccc1 -2.69%
CC1CCCN(S(=O)(=O)c2cccc([N+](=O)[O-])c2)C1 (configuration not stated) 0.952%
COc1cc(SC)ccc1C(=O)OCc1nc2ccsc2c(=O)[nH]1 0.565%
CC(=O)Nc1nc2ccccc2[nH]1 -0.707%
O=C(Cc1n[nH]c(=O)c2ccccc12)Nc1cccc(S(=O)(=O)N2CCCCCC2)c1 -3.3%
CCOc1ccc(CCNC(=O)Cc2ccc(NC3=NC4CS(=O)(=O)CC4S3)cc2)cc1OCC (configuration not stated) 2.7%
CCOC(=O)N1CCc2c(sc3nc4n(c(=O)c23)N=C(C)CS4)C1 -1.91%
O=C(NCCS(=O)(=O)N1CCC2(CC1)OCCO2)c1ccc(F)cc1 -0.969%
CCOc1ccccc1C(=O)NC1CCN(CC(=O)Nc2cc(OC)ccc2OC)CC1 -0.0474%
COc1cc(NC(=O)CSc2nnc3ccc(-c4ccncc4)nn23)cc(OC)c1 1.04%
COc1ccc(C(=O)c2sc(Nc3ccccc3)nc2N)cc1 9.15%
Cn1c(C2CCCCC2)nc2cc(N)ccc21 -2.73%
Cc1c(C(=O)N(Cc2ccccc2Cl)C2CCS(=O)(=O)C2)oc2ccccc12 (configuration not stated) -3.3%
COc1cccc(C(=O)Cn2c(NCCCO)nc3ccccc32)c1 -1.59%
NC(=O)CC[C@H](NC(=O)c1ccc(F)cc1)C(=O)OCC(=O)Nc1c(F)c(F)c(F)c(F)c1F 0.0436%
CC(=O)Oc1ccccc1C(=O)Nc1ccccc1C(=O)N1CCCC1 -1.4%

Source: PubChem BioAssay AID720519 (National Center for Advancing Translational Sciences (NCATS), 2013)
